Screening data: PubChem, National Center for Advancing Translational Sciences (NCATS)
GLP-1R agonist: activates the human GLP-1 receptor. Potency, µM (highest dose often 45.6 µM), for inactives: at the top dose activation, most hits filed as activators. HEK293 GLP-1R CRE-luciferase, luminescence, 4-6 h; cells express a hypersensitive GLP-1R form. 0.007% of 380,000 active. AID 624172. P43220; note: % of control where 0% means no effect
GLP-1R inv ag: inverse agonists of human GLP-1 receptor | AID 624417 | Potency, µM (top dose mostly 38.3 µM), for the others: at the top dose activity change, negative = inhibition, hits mostly inhibitors | 1.6% of 410,000 active | P43220 | HEK293 GLP-1R CRE-luciferase, luminescence, 24 h; GLP-1R form is constitutively active; note: % is set by controls: 0 for no effect and ±100 for the full control effect; nearly all actives have a fitted effect of over 55% in size
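Cells are plated, allowed 12 hours at 37 deg C, then treated with compounds for 24 hr before luciferase detection reagent is added and luminescence is read after 12 min at room temperature. The HEK293 line carries constitutively active GLP-1R with a cAMP-responsive reporter.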
HEK293 tox: cytotoxicity in counter-screen for GLP-1R inverse agonists; AID 624418; HEK293 cAMP-luciferase reporter cells, luminescence, 24 h; 0.13% of 410,000 active; Potency, µM (series often up to 38.3 µM), for inactives: at the top dose activity change, negative = inhibition, most hits filed as inhibitors;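 note: loss of luciferase light is scored as toxicity; % is set by controls: 0 for no effect and ±100 for the full control effect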
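Seeding density was 200 cells/uL; after overnight-length (12 h) culture, 23 nL compounds went on for 24 h at 37 °C. Readout used a luciferase detection reagent, luminescence taken after 12 min at room temperature.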
RORg inh: ROR gamma (mouse) transcription inhibition; AID 2551; P51450; 5.4% of 310,000 active; Drosophila S2 Gal4-RORgamma UAS-luciferase reporter, 20 h; Potency, µM (series often up to 53.6 µM), without a hit: top-dose activity change, negative = inhibition, actives largely listed as inhibitors; note: % is set by controls: 0 for no effect and ±100 for the full control effect; nearly all actives have a fitted effect of over 60% in size
Target sequence (P51450 whole entry, looked up, the tested form may be a part): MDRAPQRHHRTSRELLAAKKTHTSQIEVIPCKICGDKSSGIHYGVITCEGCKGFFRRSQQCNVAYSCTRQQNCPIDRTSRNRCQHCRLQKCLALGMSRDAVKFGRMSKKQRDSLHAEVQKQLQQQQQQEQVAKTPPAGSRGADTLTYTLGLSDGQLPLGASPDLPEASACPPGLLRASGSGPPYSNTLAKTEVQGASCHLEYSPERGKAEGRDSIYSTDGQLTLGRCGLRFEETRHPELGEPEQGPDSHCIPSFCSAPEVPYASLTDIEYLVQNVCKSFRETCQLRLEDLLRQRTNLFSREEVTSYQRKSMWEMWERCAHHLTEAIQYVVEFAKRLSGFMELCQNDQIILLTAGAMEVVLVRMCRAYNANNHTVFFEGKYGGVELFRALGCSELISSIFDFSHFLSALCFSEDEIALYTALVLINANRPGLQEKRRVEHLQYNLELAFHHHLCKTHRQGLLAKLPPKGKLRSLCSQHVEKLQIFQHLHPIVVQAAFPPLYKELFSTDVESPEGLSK
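A Gal4/UAS one-hybrid system in insect cells: metallothionein-promoter Gal4–ROR gamma fusion plus Photinus luciferase reporter. Copper sulfate 700 uM final, 20 hr ambient incubation, luminescent detection after 10 min with reagent.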
VP16 counter: Gal4-VP16 reporter inhibition counter-screen; Drosophila S2 Gal4-VP16 UAS-luciferase, luminescence, 20 h; Potency, µM (doses to about 53.6 µM), inactives show at the top dose activity, negative = inhibition, hits mostly inhibitors; 3.5% of 310,000 active; AID 2546;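 note: Gal4-VP16 expression switched on by copper sulfate through the metallothionein promoter; % is set by controls: 0 for no effect and ±100 for the full control effect; nearly all actives have a fitted effect of over 50% in size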
Numbers without * were called inactive; ? = inconclusive; / = no result shown; [ ] = dose if it differs, or a comment. A selection: hits, their analogues and other compounds. The true share with any hit is near 5.9%. Calls come from the whole dose curve; as a rule, active = well fitted curve in the direction sought with a large enough effect; inconclusive = small, poorly fitted or top-dose-only effect, or another doubt; inactive = no such curve, though single readings can be large; an effect the other way counts as inactive or inconclusive. Potency is the fitted concentration of half-maximal effect.

SMILES	GLP-1R agonist	GLP-1R inv ag	HEK293 tox	RORg inh	VP16 counter
CCN(CC)c1ccc(-n2nc3cc(C)c(NC(=O)c4ccccc4F)cc3n2)cc1	/	5%	0%	/	/
O=C(Cn1cnc([N+](=O)[O-])n1)N/N=C/c1ccccc1O	-2%	?	-19%	7.1µM*	?
Cc1ccc(Cn2c(CN3CCN(c4cccc(Cl)c4)CC3)nc3c2c(=O)n(C)c(=O)n3C)cc1	/	?	1%	/	/
S=C(NCc1ccco1)Nc1ccc(Br)cn1	24%	?	?	3.2µM*	3.5µM*
COc1cccc([C@@H]2Oc3ccc(Br)cc3C[C@H]2OC(=O)NCCc2ccc(OC)c(OC)c2)c1	/	/	/	?	5%
c1ccc(-c2nc3cc4ccccc4cc3[nH]2)nc1	-22%	?	?	2.8µM*	3.2µM*
COc1ccccc1NC(=S)N(CCN1CCCCCC1)Cc1cccs1	8%	?	-27%	14µM*	-15%[10 µM]
CC(NC(=O)Cn1ncc2c3ccccc3n(Cc3ccc(F)cc3)c2c1=O)c1ccccc1 (stereo not drawn)	/	15%	0%	/	/
COCC(=O)Nc1nc(-c2ccc(-c3ccccc3)cc2)cs1	0%	24%	3%	5%	16%
CC(C)(C)c1ccc(CN(Cc2ccco2)Cc2nnnn2C2CCCC2)cc1	1%	0%	?	36%	2.8µM*
Fc1ccc(NCc2nnc3n2CCCCC3)cc1Cl	-2%	-1%	2%	/	/
NC(=S)NN=C(Cc1ccccc1)Cc1ccccc1	-2%	?	-77%[7.66 µM]	1.4µM*	5µM*
Cc1cc(C)n(-c2nc(NCCO)c3c4c(sc3n2)CCCC4)n1	24%	4.5µM*	?	3.2µM*	4.5µM*
COc1ccc(NC(=O)c2nc(S(=O)(=O)Cc3ccc(C)cc3)ncc2Cl)cc1	/	7%	-4%	/	/
CC(C)(C)c1ccc(C(=O)NC(=S)Nc2ccc(N3CCOCC3)cc2)cc1	1%	4%	9%	4.5µM*	7.1µM*
O=C(NNC(=O)c1cc(Cl)ccc1O)c1cccs1	11%	16%	-6%	13µM*	-8%
Cc1nc2ccccc2nc1N/N=C/c1ccc(O)cc1	17%	93%	-12%	?	-23%
Cc1cccc(-c2noc(CSc3ccccc3)n2)c1	-1%	?	17%	6%	10%
CC(C)OCCCNC(=O)c1ccc2c(=O)n(Cc3ccc4c(c3)OCO4)c(=S)[nH]c2c1	0%	6%	-1%	3%	2%
Cc1noc(C)c1-c1nc(NCc2cccs2)c2ccccc2n1	/	/	/	-27%	-11%
Cc1c(Br)c(=O)oc2c(Br)c(O)ccc12	-7%	-8%[0.307 µM]	-5%[0.307 µM]	3%	1%
COc1cc(CSc2ncc(CO)n2Cc2ccc(C)cc2)cc(OC)c1	/	?	-12%	/	/
Cc1nnc(SCC(=O)NCc2ccc(N(C)C)cc2)c2nn(-c3ccccc3)c(C)c12	/	8%	3%	/	/
CCCCC[C@H]1CN(Cc2ccccc2)C(=O)[C@@H]1CC(=O)NCc1ccccc1	-4%	10µM*	-24%	34%	0%
O=C(CCc1ccccc1)NNC(=O)c1cc(Cl)ccc1O	0%	-29%	-12%	?	2%
SMILES	GLP-1R agonist	GLP-1R inv ag	HEK293 tox	RORg inh	VP16 counter
O=C(/C=C/c1ccc(I)cc1)c1ccc(B(O)O)cc1	/	/	/	?	1%
CCN(CC)CCCNC(=O)C(=O)Nc1ccc2nc3n(c(=O)c2c1)CCCCC3	/	12%	1%	/	/
CCOc1cc(CNC(=O)c2ccc3nc(CCc4ccccc4)oc3c2)ccc1OC	/	12%	-2%	/	/
CCc1ccc(C(C)NC(=O)c2ccc3c(c2)OCO3)cc1 (stereo not drawn)	12%	11µM*	-3%	?	-3%
O=C(NC(=S)NCCC1=CCCCC1)c1cccnc1	28%	-27%	?	4µM*	?
O=C(/C=C/c1ccccc1)c1cccs1	/	/	/	22µM*	-5%
COc1cc(Cl)c(NC(=O)c2cc(S(=O)(=O)N3CCOCC3)cn2C)c(OC)c1	/	30%	-2%	/	/
CCOC(=O)c1c(-c2ccc(C)o2)csc1NC(=O)COC(=O)c1cccs1	0%	-5%	11%	?	20µM*
CCOc1ccccc1C(=O)NN1C(=O)CCC1=O	0%	7%	-10%	6.3µM*	?
OCCCCc1nccc2c1[nH]c1ccccc12	-4%	-15%	-12%	12%	0%
N=C1SCC(=O)N1/N=C/c1ccccc1	3%	6%	17%	11µM*	?
CCNc1ncc2nc(C)c(=O)n(C3CC3)c2n1	/	/	/	1%	9%
COc1cc(/C=N/n2cc(-c3ccccc3)[nH]c2=S)cc(OC)c1O	6%	9%	8%	?	-13%
Brc1ccc(-c2ccc(/C=N/Nc3nncc(-c4ccccc4)n3)o2)cc1	-9%	18%	-12%	0.89µM*	1.3µM*
CCOC(=O)C1(CC2CC2)CCN(C(=O)c2cc(C3CC3)nc3ccccc23)CC1	1%	10µM*	2%	-18%	-6%
Cc1nc(Nc2ccccc2)sc1-c1ccccc1	-21%	?	-22%	11µM*	11µM*
O=C(CCC(=O)OCC(=O)c1ccc(-c2ccccc2)cc1)Nc1cccc(Cl)c1	3%	50%	6%	7.1µM*	13µM*
Oc1ccc(N=Nc2ccc3ccccc3c2)cc1	2%	-5%	-24%	6.3µM*	?
O=C1[C@H]2[C@H]3[C@H](O)[C@H](O)C/C(=N/OCc4ccccc4)[C@@H]3CC[C@@H]2C(=O)N1C1CCCCC1	/	/	/	3%[10 µM]	-6%[10 µM]
Cc1ccc(-c2cc(C(=O)N/N=C\c3cnn(C)c3C)c3ccccc3n2)cc1C	5%	2%	-19%	11µM*	?
Cc1nc2nc(NC(=O)CC(C)C)[nH]n2c(=O)c1Cc1ccccc1	/	11%	1%	/	/
